“And” between values parts separate entries of the source, which are not always exact repeats. Identical values can stand only once. Inconclusive results are not listed. Values without a mark were called inactive. The source made the active and inactive calls. Calls follow the shape of the dose curve; as a rule, active = well fitted cell-killing curve with a large enough effect in the repeat runs; inconclusive = weak or mixed curves, or effect the other way; inactive = flat fitted curve, though single readings scatter.

We go through 58 compounds from PubChem BioAssay (Tox21).

Assay [1] in a line: cAMP Responsive Elements (CRE) small molecule antagonists, cell-based qHTS assay: qHTS cell viability counter screen (AID 2060913). Also: nearly all actives have a fitted effect of over 40% in size. An outline of the steps:
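Cytotoxicity counter screen multiplexed with the CRE-bla antagonist read: HEK293T cells in DMEM with dialyzed FBS and 25 mM HEPES were treated 3 hrs under 0.25 uM final NKH477, then viability measured by CellTiter-Glo luminescence.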
A general note: qHTS replaces the single test concentration by a dilution series.

A short description of assay [2]: cAMP Responsive Elements (CRE) small molecule agonists, cell-based qHTS assay: qHTS cell viability counter screen (AID 2060914). Also: nearly all actives have a fitted effect of over 50% in size. The gist of the method: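 Cells are seeded and incubated 18 h, treated with compounds in DMSO for 3 h, read for the bla reporter, then given CellTiter-Glo; luminescence is measured after 30 min at room temperature.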
% is scaled to controls: 0 for no effect and ±100 for the full control effect; potency is read from the fitted curve at half-maximal effect.

As to `CC1=C2[C@H](/C=C(\C)C(=O)O)CC[C@@H](C)[C@H]2CC1`, the Potency result in assay [1] and in assay [2] was “inactive” each time.
Turning to `COc1cc2c(N3CCN(C(=O)Nc4ccc(OC(C)C)cc4)CC3)ncnc2cc1OCCCN1CCCCC1`, the Potency entry in assay [1] and in assay [2] was “inactive” throughout.
In the case of `c1ccc2[nH]ccc2c1`, the Potency entry in assay [1] and in assay [2] was “inactive” throughout.
As to `CN1[C@@H]2CC(OC(=O)[C@H](CO)c3ccccc3)C[C@H]1[C@@H]1O[C@@H]12` (stereo partly specified), the Potency result in assay [1] and in assay [2] was “inactive” in each case.
In the case of `CCCCCCCCCCCCCCCCCO`, the viability change, negative = cytotoxic in assay [1] was 0.838% [at 18.9 µM]. Moreover, the activity change, negative = cytotoxicity in assay [2] is -1.37% [at 18.9 µM].
Take `c1ccc2c(c1)ccc1c3ccccc3ccc21`: the Potency result in assay [1] and in assay [2] was “inactive” each time.
Turning to `O=C(O)Cc1csc(-c2ccc(Cl)cc2)n1`, the Potency result in assay [1] and in assay [2] was “inactive” in each case.
On to `CCOC(=O)CC(C)O` (stereo unspecified), for which the Potency result in assay [1] and in assay [2] was “inactive” throughout.
As for `O=C(Nc1ccc(C(=O)O)c(O)c1)c1ccccc1`, the Potency result in assay [1] and in assay [2] was “inactive” throughout.
Take `Cc1ccc(S(=O)(=O)Oc2ccc(N=Nc3ccc(-c4ccc(N=Nc5c(O)ccc6cc(S(=O)(=O)O)cc(S(=O)(=O)O)c56)c(C)c4)cc3C)cc2)cc1`: the Potency entry in assay [1] and in assay [2] was “inactive” in each case.
For `CCN1CCC[C@H]1CNC(=O)c1c(O)c(Cl)cc(Cl)c1OC`, the Potency entry in assay [1] and in assay [2] was “inactive” each time.
Consider `Nc1ccc(C(=O)OCCCOC(=O)c2ccc(N)cc2)cc1`, for which the Potency result in assay [1] and in assay [2] was “inactive” each time.
As for `CCC1C(=O)OCC1Cc1cncn1C` (stereo unspecified), the Potency result in assay [1] and in assay [2] was “inactive” throughout.
As for `C[C@]12CC[C@@H]3c4ccc(O)cc4CC[C@H]3[C@@H]1CC[C@@H]2OC(=O)CCC1CCCC1`, the Potency result in assay [1] and in assay [2] was “inactive” in each case.
Consider `COc1ccc(/C=C/C(=O)c2ccc(OC)cc2OC)cc1`, for which the Potency entry in assay [1] and in assay [2] was “inactive” throughout.
For `OC1CCCCC1c1ccccc1` (stereo unspecified), the Potency entry in assay [1] and in assay [2] was “inactive” throughout.
In the case of `CCOC(=O)CC(C)=O`, the Potency result in assay [1] and in assay [2] was “inactive” each time.
`N#CCC(=O)O`: the Potency result in assay [1] and in assay [2] was “inactive” in each case.
In the case of `O=c1c(O)c(O)c1=O`, the Potency entry in assay [1] and in assay [2] was “inactive” in each case.
With `C=C(C)CCO`, the Potency result in assay [1] and in assay [2] was “inactive” in each case.
Regarding `NC(=O)COCCN1CCN(C(c2ccccc2)c2ccc(Cl)cc2)CC1` (stereo unspecified), the Potency entry in assay [1] and in assay [2] was “inactive” each time.
Consider `CC(C)OC(C)C`, for which the Potency entry in assay [1] and in assay [2] was “inactive” in each case.
Consider `Nc1ccc(O)cc1`, for which the Potency result in assay [1] and in assay [2] was “inactive” in each case.
Turning to `CCCCCCCCCCCC`, the Potency entry in assay [1] and in assay [2] was “inactive” throughout.
As to `CC1(C)CC(O)CC(C)(C)N1`, the Potency entry in assay [1] and in assay [2] was “inactive” throughout.
As for `O=C1c2ccccc2C(=O)c2c(Cl)cccc21`, the Potency entry in assay [1] and in assay [2] was “inactive” each time.
With `CCCCCCCCCCOCC(O)CN` (stereo unspecified), the Potency result in assay [1] and in assay [2] was “inactive” each time.
As for `Cc1cccc(C)c1NC(=O)CN(CC(=O)O)CC(=O)O`, the Potency result in assay [1] and in assay [2] was “inactive” throughout.
`O=C(Cl)c1cc(Cl)cc(Cl)c1`: the Potency entry in assay [1] and in assay [2] was “inactive” in each case.
As to `N#Cc1ccc(C2CCCc3cncn32)cc1` (stereo unspecified), the Potency result in assay [1] and in assay [2] was “inactive” throughout.
Consider `C=C(C)OC(C)=O`, for which the Potency result in assay [1] and in assay [2] was “inactive” in each case.
`CCCNCCC`: the Potency result in assay [1] and in assay [2] was “inactive” in each case.
For `CC(=O)NCCCCCC(=O)O`, the Potency entry in assay [1] and in assay [2] was “inactive” in each case.
On to `COC(=O)c1ccc(C(=O)OC)c(C(=O)OC)c1`, for which the Potency result in assay [1] and in assay [2] was “inactive” each time.
Turning to `C[C@]12CCC(=O)C=C1CC[C@@H]1[C@@H]2CC[C@@]2(C)[C@H]1CC[C@]2(O)C(=O)CO`, the Potency entry in assay [1] and in assay [2] was “inactive” in each case.
`CN(C)c1ccncc1`: the Potency entry in assay [1] and in assay [2] was “inactive” each time.
Regarding `CC(C=O)Cc1ccc(C(C)C)cc1` (stereo unspecified), the Potency entry in assay [1] and in assay [2] was “inactive” in each case.
`CCCCCCOC(=O)C(C)CC` (stereo unspecified): the Potency entry in assay [1] and in assay [2] was “inactive” throughout.
With `CN(C)C(=O)C(CCN1CCC(O)(c2ccc(Cl)cc2)CC1)(c1ccccc1)c1ccccc1`, the Potency result in assay [1] and in assay [2] was “inactive” in each case.
For `CC(C)(O)CCC(C)(C)O`, the Potency entry in assay [1] and in assay [2] was “inactive” throughout.
As for `O=C(O)Cc1c[nH]c2ccccc12`, the Potency result in assay [1] and in assay [2] was “inactive” throughout.
Regarding `O=C(O)c1ccc2cc(C(=O)O)ccc2c1`, the Potency result in assay [1] and in assay [2] was “inactive” in each case.
With `Cc1cc(C)c(C)c(O)c1`, the Potency result in assay [1] and in assay [2] was “inactive” each time.
Regarding `CCOC(=O)C1OC1c1ccccc1` (stereo unspecified), the Potency result in assay [1] and in assay [2] was “inactive” each time.
As to `CN1CCOC(c2ccccc2)c2ccccc2C1` (stereo unspecified), the Potency entry in assay [1] and in assay [2] was “inactive” in each case.
Take `CC(C(=O)O)c1ccc(C(=O)c2ccccc2)s1` (stereo unspecified): the Potency entry in assay [1] and in assay [2] was “inactive” each time.
As for `CC(C)=CCCC(C)CCOC(=O)C(C)C` (stereo unspecified), the Potency entry in assay [1] and in assay [2] was “inactive” in each case.
For the compound `CCCCCCCCCCCCCCCC[N+](C)(C)CC`, the Potency in assay [1] is 57.1 µM (active) and 26.6 µM (active); in assay [2], 54.6 µM (active) and 26.6 µM (active).
Regarding `NCCCC(N)(C(=O)O)C(F)F` (stereo unspecified), the Potency result in assay [1] and in assay [2] was “inactive” each time.
On to `Clc1cccc(C(c2ccc3nc[nH]c3c2)n2ccnc2)c1` (stereo unspecified), for which the Potency entry in assay [1] and in assay [2] was “inactive” in each case.
As to `COc1ccc([C@@H]2Sc3ccccc3NC(=O)[C@@H]2O)cc1`, the Potency entry in assay [1] and in assay [2] was “inactive” throughout.
In the case of `CCOc1ccc2c(c1)C(C)CC(C)(C)N2` (stereo unspecified), the Potency entry in assay [1] and in assay [2] was “inactive” each time.
`CC(=O)c1cccc([N+](=O)[O-])c1`: the Potency result in assay [1] and in assay [2] was “inactive” each time.
Take `CCCCCCCCCCCCCCCCCCCl`: in assay [1], the viability change, negative = cytotoxic is -1.12% [at 8.39 µM]. Besides, in assay [2], the activity change, negative = cytotoxicity was -6.8% [at 8.39 µM].
For `Nc1cc(C(F)(F)F)ccc1S`, the Potency result in assay [1] and in assay [2] was “inactive” in each case.
For `C[C@@H]1CN(c2c(F)c(N)c3c(=O)c(C(=O)O)cn(C4CC4)c3c2F)C[C@H](C)N1`, the viability change, negative = cytotoxic in assay [1] was -4.19% [at 18.9 µM]. Moreover, the activity change, negative = cytotoxicity in assay [2] is -0.413% [at 18.9 µM].
On to `O=C1[C@H]2CCCC[C@H]2C(=O)N1CCCCN1CCN(c2nsc3ccccc23)CC1`, for which the Potency result in assay [1] and in assay [2] was “inactive” throughout.
For `COc1ccc([C@@H]2CC(=O)c3c(O)cc(O[C@@H]4O[C@H](CO[C@@H]5O[C@@H](C)[C@H](O)[C@@H](O)[C@H]5O)[C@@H](O)[C@H](O)[C@H]4O)cc3O2)cc1OC`, the Potency entry in assay [1] and in assay [2] was “inactive” each time.
